Among the data in PubChem BioAssay are composite z-score and z-score values, retold here.

Assay [1] can be described thus: binders of probe aFSTL3 on microarray, primary screen, stem cell growth factor project, biochemical, small-molecule microarray, fluorescence 635/667 (AID 1064).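 Also: measures binding of the biotinylated anti-FSTL3 antibody to printed compounds.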 Particulars: higher = more signal.
Assay [2] can be described thus: binders from COS7 lysate, DM2A8 probe, primary screen, torsin A project, cell lysate, small-molecule microarray, fluorescence 635/667 (AID 1065). The settings on record: higher = more signal, COS7 lysate expressing mutant human TOR1A.
The nature of assay [3]: binders of probe aFGF2 on microarray, primary screen, stem cell growth factor project, biochemical, small-molecule microarray, fluorescence 635/667 (AID 1067).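 Also: measures binding of biotinylated aFGF2 protein to printed compounds on slides; z-score merges feature fluorescence and signal-to-noise across triplicate slides.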 The settings on record: higher = more signal.
The nature of assay [4]: binders of probe aFGF10 on microarray, primary screen, stem cell growth factor project, biochemical, small-molecule microarray, fluorescence 635/667 (AID 1071).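 Also: score merges 667 nm spot intensity and signal to noise from triplicate slides.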 The settings on record: higher = more signal.
For assay [5], the target named is Neurogenic locus notch homolog protein 2 (Homo sapiens) (UniProt Q04721). Kind of assay: Notch2 binders on small-molecule microarrays, primary screen, biochemical, small-molecule microarray, 635 nm fluorescence, stem cell growth factors (AID 1073). Particulars: Notch2 binding, higher = more signal.
Assay [6] deals with Pro-neuregulin-1, membrane-bound isoform (Homo sapiens) (UniProt Q02297). Put plainly: NRG1 binders on small-molecule microarrays, primary screen, psychiatric disease protein project, biochemical, small-molecule microarray, fluorescence 635/667 (AID 1075).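 Also: score combines 667 nm spot fluorescence with signal to noise.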 The settings on record: NRG1 binding, 635 nm fluorescence, higher = more signal.
Assay [7] concerns Neuregulin-1 EGF-like domain. Put plainly: binders of neuregulin-1 EGF-like domain, primary screen, biochemical, small-molecule microarray, 635 nm fluorescence (AID 1081).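 Also: binding of the protein to compounds printed on small-molecule microarray slides.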 Particulars: small-molecule microarray binding, higher = more signal.
The nature of assay [8]: FRG1 promoter luciferase signal modulators, primary screen, FRG1 inhibition for FSHD, cell-based, C2C12 myotubes, firefly/Renilla luciferase, luminescence (AID 1084). Particulars: higher = more signal, called active from +8 up or from −8 down.
Assay [9] in a line: binders of probe aFST on microarray, primary screen, stem cell growth factor project, biochemical, small-molecule microarray, fluorescence 635/667 (AID 1086).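 Also: score merges 667 nm fluorescence with signal-to-noise of each printed compound spot.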 The settings on record: higher = more signal.
The nature of assay [10]: binders of probe aHhip on microarray, primary screen, stem cell growth factor project, biochemical, small-molecule microarray, fluorescence 635/667 (AID 1087).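 Also: score merges spot fluorescence at 667nm with spot signal to noise ratio.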 The settings on record: higher = more signal.
The subject of assay [11] is PRMT1 (protein arginine N-methyltransferase 1). Kind of assay: PRMT1 binders on small-molecule microarrays, primary screen, biochemical, small-molecule microarray, 635 nm fluorescence (AID 1088).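 Also: binding of Prmt1 protein to compounds spotted on small-molecule microarray slides.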 Particulars: small-molecule microarray binding, higher = more signal.
Assay [12] in a line: yeast growth modulation, basal conditions, primary screen, YJM789 clinical isolate, OD600, 24 h (AID 1089).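 Also: growth of clinical yeast isolate S. cerevisiae YJM 789 seeded 1000 cells per well; test concentration not given here.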 The settings on record: S. cerevisiae YJM789 growth, higher = more signal, called active from +8 up or from −8 down.
Assay [13] can be described thus: fission yeast growth modulation, primary screen, strain 972, OD600, 24 h, no modulator (AID 1090).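 Also: basal condition with compound alone and no growth modifier present; test concentration not given here.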 Particulars: S. pombe 972 growth, higher = more signal, called active from +8 up or from −8 down.
Assay [14] can be described thus: S. cerevisiae growth modulation with rapamycin, primary screen, strain BY4716, OD600, 96 h (AID 1091). Also: test concentration not given here. The settings on record: higher = more signal, called active from +8 up or from −8 down.
In assay [15] the target is Torsin-1A-interacting protein 2 (Homo sapiens) (UniProt Q8NFQ8). Put plainly: LULL1 binders on small-molecule microarray, primary screen, cell lysate, human LULL1 lysate, 635/667 nm fluorescence (AID 1092).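 Also: probe is lysate of COS7 cells overexpressing human LULL1; score merges per-feature 667 nm fluorescence with signal-to-noise.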 Particulars: hLULL1 lysate binding, 635 nm fluorescence, higher = more signal.
Assay [16] in a line: E. coli growth modulation, two-sided OD650, primary screen, E. coli filamentation project, strain DRC41, 24 h (AID 1093).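 Also: MC1000 strain lacking acrAB efflux and sulA so SOS filamentation is blocked; test concentration not given here.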 Particulars: OD650, 24 h, higher = more signal, called active from +8 up or from −8 down.
Assay [17] is described as follows: small-molecule microarray binders of probe aLefty2, primary screen, biochemical, biotinylated probe, 635/667 nm fluorescence (AID 1094).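 Also: score merges spot fluorescence near 667 nm with spot signal-to-noise ratio.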 The settings on record: higher = more signal.
The test system of assay [18] is Noggin (protein binding on small-molecule microarray). Kind of assay: Noggin binders on small-molecule microarray, primary screen, biochemical, 635/667 nm fluorescence (AID 1095).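 Also: score merges 667 nm feature fluorescence with signal to noise over triplicate slides.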 The settings on record: 635 nm fluorescence, higher = more signal.
Assay [19] concerns the target Neurogenic locus notch homolog protein 3 (Homo sapiens) (UniProt Q9UM47). Put plainly: NOTCH3 binders on small-molecule microarray, primary screen, biochemical, 635/667 nm fluorescence (AID 1096). The settings on record: NOTCH3 binding, 635 nm fluorescence, higher = more signal.
The nature of assay [20]: small-molecule microarray binders of probe aEGFR, primary screen, biochemical, biotinylated probe, 635/667 nm fluorescence (AID 1097).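 Also: probe is a biotinylated anti-EGFR antibody binding compounds printed on slides; score combines fluorescence near 667 nm and signal to noise of each spot.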 The settings on record: higher = more signal.

Activity calls are given as the source filed them.

Chain of Torsin-1A-interacting protein 2 (Homo sapiens) (Q8NFQ8 whole entry, looked up): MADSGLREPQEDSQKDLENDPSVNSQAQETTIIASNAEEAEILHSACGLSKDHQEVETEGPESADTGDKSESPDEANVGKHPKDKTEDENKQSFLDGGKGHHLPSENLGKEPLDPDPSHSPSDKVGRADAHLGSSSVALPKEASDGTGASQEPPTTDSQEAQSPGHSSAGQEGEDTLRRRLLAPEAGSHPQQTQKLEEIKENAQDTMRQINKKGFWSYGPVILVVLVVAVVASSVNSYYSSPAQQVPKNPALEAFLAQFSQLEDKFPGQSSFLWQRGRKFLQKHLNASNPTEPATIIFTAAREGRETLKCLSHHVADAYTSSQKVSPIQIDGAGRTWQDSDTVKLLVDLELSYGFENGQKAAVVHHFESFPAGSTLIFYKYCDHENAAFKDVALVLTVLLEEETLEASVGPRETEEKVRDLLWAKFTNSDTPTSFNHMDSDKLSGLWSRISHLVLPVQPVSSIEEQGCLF
Chain of Pro-neuregulin-1, membrane-bound isoform (Homo sapiens) (Q02297 whole entry, looked up, the tested form may be a part, canonical isoform): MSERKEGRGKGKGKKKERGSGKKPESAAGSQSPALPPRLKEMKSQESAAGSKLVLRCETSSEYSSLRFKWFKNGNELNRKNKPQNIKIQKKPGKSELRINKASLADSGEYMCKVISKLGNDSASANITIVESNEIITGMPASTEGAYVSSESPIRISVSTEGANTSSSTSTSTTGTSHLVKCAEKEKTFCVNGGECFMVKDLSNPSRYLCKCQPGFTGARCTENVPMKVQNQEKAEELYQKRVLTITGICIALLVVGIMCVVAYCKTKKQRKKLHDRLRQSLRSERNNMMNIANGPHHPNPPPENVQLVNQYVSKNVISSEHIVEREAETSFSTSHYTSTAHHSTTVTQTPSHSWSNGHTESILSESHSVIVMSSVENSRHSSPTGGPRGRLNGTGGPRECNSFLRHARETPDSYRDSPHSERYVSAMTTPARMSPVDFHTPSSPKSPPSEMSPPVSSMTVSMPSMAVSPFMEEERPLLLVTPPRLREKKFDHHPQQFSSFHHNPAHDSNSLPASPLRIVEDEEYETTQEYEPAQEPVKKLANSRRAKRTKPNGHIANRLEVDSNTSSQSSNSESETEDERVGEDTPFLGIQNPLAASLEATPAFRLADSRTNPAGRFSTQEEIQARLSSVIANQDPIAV
Chain of Neurogenic locus notch homolog protein 3 (Homo sapiens) (Q9UM47 whole entry, looked up): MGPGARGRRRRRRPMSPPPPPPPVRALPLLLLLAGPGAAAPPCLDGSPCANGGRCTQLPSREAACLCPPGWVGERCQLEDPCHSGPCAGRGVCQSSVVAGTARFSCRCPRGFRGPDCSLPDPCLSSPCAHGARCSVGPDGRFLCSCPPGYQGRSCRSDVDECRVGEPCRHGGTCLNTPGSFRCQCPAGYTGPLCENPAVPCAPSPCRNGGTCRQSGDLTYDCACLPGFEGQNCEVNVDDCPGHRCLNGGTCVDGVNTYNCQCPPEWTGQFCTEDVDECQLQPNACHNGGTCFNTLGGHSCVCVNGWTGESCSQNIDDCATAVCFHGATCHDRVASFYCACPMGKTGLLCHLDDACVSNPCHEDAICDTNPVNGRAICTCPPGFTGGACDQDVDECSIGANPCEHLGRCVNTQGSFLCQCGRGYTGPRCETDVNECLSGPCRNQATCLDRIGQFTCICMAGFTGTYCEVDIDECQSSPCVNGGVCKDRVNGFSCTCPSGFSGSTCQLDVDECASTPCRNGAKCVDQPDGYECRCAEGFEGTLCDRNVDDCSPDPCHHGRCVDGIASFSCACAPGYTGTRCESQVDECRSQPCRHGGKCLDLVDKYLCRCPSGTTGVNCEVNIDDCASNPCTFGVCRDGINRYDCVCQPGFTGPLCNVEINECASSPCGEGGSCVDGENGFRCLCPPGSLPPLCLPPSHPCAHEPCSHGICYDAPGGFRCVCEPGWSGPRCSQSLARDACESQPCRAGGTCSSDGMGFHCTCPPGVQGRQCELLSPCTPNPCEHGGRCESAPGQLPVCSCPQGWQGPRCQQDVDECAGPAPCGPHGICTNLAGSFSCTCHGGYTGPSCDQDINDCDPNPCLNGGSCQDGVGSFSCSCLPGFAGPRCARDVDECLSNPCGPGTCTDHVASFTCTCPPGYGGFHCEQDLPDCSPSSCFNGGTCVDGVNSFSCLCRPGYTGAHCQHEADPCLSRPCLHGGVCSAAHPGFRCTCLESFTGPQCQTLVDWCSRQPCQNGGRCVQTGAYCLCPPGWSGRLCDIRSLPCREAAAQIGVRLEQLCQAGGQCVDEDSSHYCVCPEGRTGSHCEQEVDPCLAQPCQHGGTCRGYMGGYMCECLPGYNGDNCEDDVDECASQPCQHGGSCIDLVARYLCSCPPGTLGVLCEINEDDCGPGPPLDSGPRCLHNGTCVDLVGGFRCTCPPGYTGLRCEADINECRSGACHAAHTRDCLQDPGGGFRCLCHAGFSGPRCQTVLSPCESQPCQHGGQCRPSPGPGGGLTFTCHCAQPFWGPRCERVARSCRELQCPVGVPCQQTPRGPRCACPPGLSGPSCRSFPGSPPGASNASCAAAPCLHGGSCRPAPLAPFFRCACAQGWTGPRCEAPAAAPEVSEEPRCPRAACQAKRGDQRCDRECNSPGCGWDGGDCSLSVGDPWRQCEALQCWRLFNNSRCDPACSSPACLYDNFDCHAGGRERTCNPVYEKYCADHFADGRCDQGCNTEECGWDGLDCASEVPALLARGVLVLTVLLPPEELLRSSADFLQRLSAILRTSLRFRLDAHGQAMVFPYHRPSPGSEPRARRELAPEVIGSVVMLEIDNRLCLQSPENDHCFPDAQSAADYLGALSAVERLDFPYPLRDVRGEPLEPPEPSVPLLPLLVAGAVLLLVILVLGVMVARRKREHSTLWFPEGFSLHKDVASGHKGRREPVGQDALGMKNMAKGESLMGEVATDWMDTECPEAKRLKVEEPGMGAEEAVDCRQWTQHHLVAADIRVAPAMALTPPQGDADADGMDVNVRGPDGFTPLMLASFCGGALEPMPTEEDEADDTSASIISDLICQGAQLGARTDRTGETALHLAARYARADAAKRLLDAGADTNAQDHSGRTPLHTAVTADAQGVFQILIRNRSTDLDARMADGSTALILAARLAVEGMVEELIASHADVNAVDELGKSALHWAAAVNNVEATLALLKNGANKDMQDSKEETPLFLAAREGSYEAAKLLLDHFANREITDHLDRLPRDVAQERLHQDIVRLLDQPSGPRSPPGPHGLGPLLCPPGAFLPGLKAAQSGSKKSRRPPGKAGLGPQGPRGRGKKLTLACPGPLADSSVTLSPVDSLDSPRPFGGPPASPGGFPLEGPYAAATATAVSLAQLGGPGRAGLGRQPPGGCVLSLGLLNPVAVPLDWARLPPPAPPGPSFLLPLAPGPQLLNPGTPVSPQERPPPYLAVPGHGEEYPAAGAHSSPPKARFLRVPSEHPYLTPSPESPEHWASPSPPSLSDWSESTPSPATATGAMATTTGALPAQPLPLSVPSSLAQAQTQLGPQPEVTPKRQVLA

Regarding `CO[C@H]1O[C@H](CO)[C@@H](OC(=O)Nc2ccc(Br)cc2)[C@@H]2OC(=O)[C@@H](Cc3ccccc3)C/C=C/C[C@H](Cc3ccccc3)C(=O)O[C@@H]12`, the composite z-score in assay [1] is -0.159; in [2], 1.01; in assay [3] it was -0.07; in [4], 0.79; in assay [5] it was 1.15; in [6], 1.25. Besides, the composite z-score in [7] is 1.09; in assay [9], 0.0279; in [10] it was -0.0645; in assay [11], 1.44; in assay [15], 2.01; in assay [17], 0.0378. Besides, the composite z-score in [18] was 0.202; in [19], 0.464; in [20], -0.0668. The z-score in assay [8] is 0.147 (inactive); in [12], 1.1 (inactive); in assay [13] it was -0.295 (inactive); in assay [14] it was 3.58 (inactive); in assay [16], 1.03 (inactive).
With `C=CCC(OC(C)=O)[C@@H]1[C@@H](N(Cc2ccc(-c3ccccc3)cc2)C(=O)c2ccc(-c3ccccc3)cc2)c2cc(OCCCO)ccc2N1C(=O)c1ccc2ccccc2c1` (stereo not given in full), the composite z-score in [1] is 0.0946; in assay [2] it was 0.107; in assay [3] it was -0.128; in [4], 0.178; in assay [5] it was -0.443; in [6], -0.227. The composite z-score in assay [7] was -0.896; in [9] it was 0.352; in assay [10], -0.353; in [11], 0.636; in assay [15] it was 1.17; in assay [17], 0.0008. Further, the composite z-score in [18] was 0.479; in assay [19], 0.306; in assay [20] it was -0.0531. Moreover, the z-score in assay [8] was 0.807 (inactive); in [12], -0.737 (inactive); in [13] it was 0.109 (inactive); in assay [14], -0.38 (inactive); in assay [16], -0.728 (inactive).
As for `COc1cc(NN2C(C(O)c3ccc(N(C)C)cc3)C=CC3C(=O)N(c4ccccc4)C(=O)C32)cc(OC)c1OC` (stereo not given), the composite z-score in assay [1] came out at 0.817; in assay [2] it was 0.0214; in assay [3] it was 0.107; in assay [4], 0.396; in assay [5] it was 1.18; in assay [6], 0.465. The composite z-score is 1.13 in assay [7]; 0.588 in assay [9]; -0.0618 in assay [10]; 0.824 in assay [11]; 1.4 in assay [15]; 0.473 in [17]. Also, the results for the composite z-score in assay [18], in assay [19] and in assay [20] were -0.308, 0.544 and 0.0955, respectively. Moreover, the z-score was 1.44 (inactive) in assay [8]; 0.146 (inactive) in [12]; -0.424 (inactive) in [13]; -0.363 (inactive) in assay [14]; -1.58 (inactive) in assay [16].
For `Cc1ccc(S[C@]2(C(=O)NC(C)C)CC(=O)N(Cc3cc(C(F)(F)F)cc(C(F)(F)F)c3)[C@@H]2c2ccc(CO)cc2)cc1`, the composite z-score in assay [1] is 0.0795; in assay [2] it was -0.662; in assay [3], -0.145; in [4] it was -0.898; in [5], -1.08; in assay [6], 0.624. Besides, the composite z-score was 0.644 in assay [7]; -0.803 in assay [9]; -0.236 in assay [10]; -0.44 in [11]; 0.47 in assay [15]; -0.117 in [17]. Besides, the composite z-score in assay [18] is -1.27; in assay [19], -1.27; in [20], -0.302. The z-score was 0.237 (inactive) in [8]; -0.637 (inactive) in [12]; -1.03 (inactive) in assay [13]; -0.864 (inactive) in assay [14]; -0.0937 (inactive) in assay [16].
As to `O=C(O)[C@@H]1[C@@H]2C(=O)N(c3ccccc3)C(=O)[C@@H]2C[C@@H]1Sc1ccccc1`, the composite z-score in assay [1] was 0.305; in assay [2], -0.534; in [3], -0.0833; in assay [4] it was 0.105; in [5], -0.0593; in assay [6], -0.141. Also, the composite z-score is 0.695 in assay [7]; -0.377 in assay [9]; 0.0505 in assay [10]; -1.41 in assay [11]; 0.758 in [15]; 0.251 in [17]. The values for the composite z-score in assay [18], in [19] and in [20] were -1.71, -1.56 and 0.196, respectively. Also, the z-score in [8] is 1.06 (inactive); in [12], 0.752 (inactive); in assay [13], 1.68 (inactive); in assay [14], 1.53 (inactive); in assay [16] it was -0.686 (inactive).
For `C=CCNC(=O)[C@@H]1[C@H]2C(=O)O[C@H](c3ccccc3)[C@H](c3ccccc3)N2[C@H](c2ccccc2OCCO)[C@@]12C(=O)Nc1ccc(C#CCCO)cc12`, the composite z-score in assay [1] was -0.501; in [2], 0.143; in [3], 0.0013; in [4], 0.0379; in assay [5], 0.611; in [6] it was 0.99. The composite z-score in assay [7] is 1.19; in assay [9], 0.954; in assay [10], 0.154; in [11], 1.55; in assay [15], 2.3; in assay [17], -0.106. In addition, the composite z-score in assay [18] is 1.23; in assay [19], 0.686; in assay [20] it was -0.165. Besides, the z-score in assay [8] is -0.452 (inactive); in assay [12], 1.31 (inactive); in [13] it was -1.46 (inactive); in [14], 3.43 (inactive); in [16], -0.372 (inactive).
Consider `CCOC(=O)C=Cc1cccc(C)c1O`, for which the composite z-score is -0.071 in assay [1]; -0.232 in assay [2]; -0.0348 in assay [3]; -0.0154 in assay [4]; 0.177 in assay [5]; 0.306 in assay [6]. Moreover, the composite z-score was -0.155 in assay [7]; -0.488 in assay [9]; -0.236 in [10]; 0.23 in assay [11]; 0.236 in assay [15]; -0.166 in assay [17]. Further, the figures for the composite z-score in assay [18], in [19] and in assay [20] were -0.452, -0.0138 and -0.099, respectively. For the same compound, the z-score in assay [8] was 1.5 (inactive); in assay [12], -19.8 (active); in assay [13], -11.5 (active); in assay [14] it was -2.54 (inactive); in [16], 0.666 (inactive).
`COCCOC(=O)N1C(=O)[C@@]2(c3cc(C#CCCO)ccc31)[C@H](C(=O)Nc1nc3ccccc3s1)[C@H]1C(=O)O[C@H](c3ccccc3)[C@H](c3ccccc3)N1[C@@H]2c1ccc(O)cc1`: the composite z-score in assay [1] is -0.223; in assay [2], 0.9; in assay [3], -0.0403; in [4], 0.83; in assay [5], 1.53; in [6], 1.07. Further, the composite z-score in [7] came out at 0.72; in [9] it was 0.346; in assay [10], 0.0505; in [11], 1.54; in assay [15] it was 2.79; in [17], 0.027. Also, the composite z-score in assay [18] amounted to 0.797; in assay [19], 1.03; in assay [20], 0.152. Besides, the z-score in [8] is -0.948 (inactive); in [12] it was 1.32 (inactive); in assay [13], 0.663 (inactive); in assay [14], 2.23 (inactive); in assay [16], 0.467 (inactive).
For the compound `C#CCN(Cc1ccccc1Br)[C@H](/C=C/c1ccccc1)[C@@H](O)Cc1ccccc1`, the composite z-score is 1.6 in assay [1]; -0.145 in assay [2]; -0.164 in assay [3]; -0.738 in [4]; -1.09 in assay [5]; -0.316 in [6]. Also, the composite z-score in [7] is -0.289; in [9], -0.722; in assay [10], 0.0373; in assay [11], -0.384; in assay [15], 0.98; in [17] it was 0.195. Moreover, the composite z-score was -1.24 in [18], -0.623 in [19] and -0.397 in [20]. Also, the z-score was -2.05 (inactive) in assay [8]; 0.737 (inactive) in assay [12]; -12.7 (active) in assay [13]; 1.38 (inactive) in assay [14]; 1.44 (inactive) in [16].
